Laboratory results reported in the OligoGym collection.

Molecular target: FH
Assay: pooled miR-30 sensor sort-seq; sequence = guide strand
Conditions: shRNA
Also: reference of the scale not given here.

Row | Sequence | sensor-assay potency score (higher = more potent)
1 | TTACATTCATATTTGTCTGAGT | 0.037
2 | TCATATTTGTCTGAGTTCCTGA | 0.043
3 | TTGCTTCACACTGAGTAGGGTT | -0.374

Molecular target: FIGF
Assay: as above
Conditions: shRNA

Row | Sequence | sensor-assay potency score (higher = more potent)
4 | TTCATCTATAACTTTTAGTGTT | -0.356
5 | TTACATTTGTTGCTATCCCATA | -0.837
6 | TTTGTTGCTATCCCATAGCATG | -1.38
7 | TTGGTCTGGATTCACTGTGGTG | -0.724
8 | TTGGCAAGCACTTACAACCTGT | -0.889
9 | TAGTGTTTCAATGTCATAGAAA | -1.28
10 | TAGAAAGTTGCCGCAAACCTAG | -0.566
11 | TGATCTGCTGTTCAGATCGTTC | -1.69
12 | TAGAAGACATCCATCAATGAAC | -1.15
13 | TTCTTCATCTATAACTTTTAGT | -0.323
14 | AAACTTTTGAGCCTCAGCCTGC | -0.913
15 | TTACAGACACACTCGCAACGAT | -0.443
16 | TAATTGAGTATGGATGGCGGGG | -0.582
17 | TAGCATGTCAATAGGACAGAGT | -0.483
18 | TCATCTATAACTTTTAGTGTTT | -1.04
19 | TGTTTTACAGACACACTCGCAA | 0.505
20 | TTGCACTCAAAGCAACTGCAGT | -1.07
21 | ATCTTCGTCAAACATCATGTGT | -0.944
22 | TAATCAGTCATATGACACCTGC | -0.697
23 | TGCAACAGCCACCACATCGGAA | -0.975
24 | TTTTTTTTTAACACCTGGGAAA | -1.2
25 | TTCTGCATAAAAAAGAATCAGA | -0.887
26 | TTCTTTGCCATTCTTCATCTAT | -0.386
27 | TACAGACACACTCGCAACGATC | -1.17

Molecular target: FILIP1L
Assay: as above
Conditions: shRNA

Row | Sequence | sensor-assay potency score (higher = more potent)
28 | TTAGAGAACCACAAGACTCTGG | 0.224
29 | TTTTTCCACAACTTTGTCCAAC | -1.3
30 | TAATTTGTGATTGTCGAGGAAG | -0.722
31 | TTGCTGTTCATCCACCACCATC | -1.76
32 | TTTTTCAACATATTAACTCTTG | -0.558
33 | TATAGTTCATGCACAAACCTTC | -0.0966
34 | TTACTCTGTAACGTCTCCCTTT | -0.579
35 | TTGTCTACTGCTTCTGTCTGAA | 0.143
36 | TTTTTCTTTTATATCTTGCAGC | -0.415
37 | TTGAGTTCGGTTATCCTGCAGT | -0.337
38 | TTCTTGATCAATTAGCTTCTTT | 0.000192
39 | TTTTCTGCTAACTTGTACTTAG | -0.314
